This is a sample that favours compounds with a hit; in the whole collection about 0.63% have one here.
gsp antag – qHTS for Antagonists of gsp, the Etiologic Mutation Responsible for Fibrous Dysplasia/McCune-Albright Syndrome: qHTS. Potency, µM (highest dose often 76.9 µM), hits mostly inhibitors. gsp-mutant cells, cAMP HTRF, 30 min. actives 0.4% (n = 340,000); calls by dose curve; cell line not stated here;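 also: intracellular cAMP measured with PDE inhibitor Ro 20-1724 present during compound exposure; nearly all actives have a fitted effect of over 65% in size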
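HTRF cAMP measurement after 30 min RT detection following 30 min, 37C compound treatment alongside […] (added as 300 uM solution) in G418-selected cells seeded at 2000/well and grown 16–24 h.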
TSHR antagonist – Antagonists of the Thyroid Stimulating Hormone Receptor: HTS campaign; Thyrotropin receptor (Homo sapiens), P16473; TSHR-expressing cells, TSH-stimulated cAMP HTRF, 2 h; hits give low values; activity change, negative = inhibition, % at 11.5 µM; actives 0.2% (n = 330,000); AID 504810, 2011;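 active = activity change below a set negative limit, meaning inhibition stronger than a set level, cut at about -70% in these data; inconclusive = activity change between two set negative limits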
Target sequence (P16473 whole entry, looked up): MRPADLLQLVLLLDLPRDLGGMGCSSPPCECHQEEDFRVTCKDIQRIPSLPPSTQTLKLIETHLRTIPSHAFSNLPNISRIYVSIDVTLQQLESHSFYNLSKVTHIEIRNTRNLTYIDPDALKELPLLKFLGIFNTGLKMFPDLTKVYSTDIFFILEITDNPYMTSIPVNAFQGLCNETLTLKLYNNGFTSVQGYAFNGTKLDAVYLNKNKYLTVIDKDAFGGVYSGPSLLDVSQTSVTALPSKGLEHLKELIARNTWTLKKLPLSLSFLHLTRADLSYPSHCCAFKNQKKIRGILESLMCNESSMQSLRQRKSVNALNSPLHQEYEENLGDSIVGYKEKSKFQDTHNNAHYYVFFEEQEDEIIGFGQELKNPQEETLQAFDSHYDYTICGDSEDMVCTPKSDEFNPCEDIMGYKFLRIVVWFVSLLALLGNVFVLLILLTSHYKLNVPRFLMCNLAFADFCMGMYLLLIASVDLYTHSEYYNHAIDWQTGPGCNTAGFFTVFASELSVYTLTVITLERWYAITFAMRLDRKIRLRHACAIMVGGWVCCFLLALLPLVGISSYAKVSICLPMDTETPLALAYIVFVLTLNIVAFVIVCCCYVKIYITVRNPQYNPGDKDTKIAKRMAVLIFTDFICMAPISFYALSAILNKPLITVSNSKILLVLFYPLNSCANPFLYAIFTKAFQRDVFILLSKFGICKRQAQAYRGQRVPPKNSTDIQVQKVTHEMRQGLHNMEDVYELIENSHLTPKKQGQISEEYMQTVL
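TSHR-expressing cells, 200/well, pre-treated with compound, then stimulated with EC80 TSH (4nM final) for 2 hours at 37 deg C. cAMP measured by competitive HTRF: anti-cAMP cryptate antibody in lysis buffer plus cAMP-d2, read after 30 minutes at room temperature.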
TCR act – Activators of T cell receptors: qHTS campaign. primary human leukocytes, anti-CD3, IL-2 HTRF, 48 h. Potency, µM (top dose mostly 9.22 µM), usual class: activators. 330,000 tested, under 10 active; active = well fitted activation curve with a large enough effect; inconclusive = small, poorly fitted or top-dose-only effect, or another doubt; inactive = no such curve, though single readings can be large or run the other way
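Human primary leukocytes + a-CD3 beads + cpd, 48 hr; IL-2 in supernatant by HTRF (ex 320nm / em 665nm). No co-stimulatory signal supplied.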
Pin1 inh – qHTS Assay to Find Inhibitors of Pin1; Peptidyl-prolyl cis-trans isomerase NIMA-interacting 1 (Homo sapiens), Q13526; Pin1 FP peptide displacement, HiFluor488, 10 min; Potency, µM (series often up to 115 µM), actives largely listed as inhibitors; actives 0.009% (n = 390,000); AID 504891, 2011; active = well fitted inhibition curve with a large enough effect in the polarisation, with a control signal flat, not every such curve was filed as active; inconclusive = small, poorly fitted or top-dose-only effect, or effect the other way, or a change in a side signal; inactive = no such curve, though single readings can be large or run the other way; the % refers to the polarisation
gsp ag – qHTS for Agonist of gsp, the Etiologic Mutation Responsible for Fibrous Dysplasia/McCune-Albright Syndrome: qHTS. gsp mutant cells, cAMP HTRF, 30 min. Potency, µM (top dose mostly 76.9 µM), usual class: activators. actives 0.13% (n = 340,000). AID 624287, 2012; active = well fitted activation curve with a large enough effect; inconclusive = small, poorly fitted or top-dose-only effect, or another doubt; inactive = no such curve, though single readings can be large or run the other way; cell line not stated here;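 also: phosphodiesterase inhibitor Ro 20-1724 added with compounds to block cAMP breakdown; nearly all actives have a fitted effect of over 60% in size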
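Cells stably selected in G418 were plated at 2000/well, grown 16-24 hr, then given compounds in DMSO with the PDE inhibitor […] (300 uM solution added) for 30 min at 37C; cAMP was read by HTRF.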
Hits are given with their value; - = inactive; ? = inconclusive; . = no result given; [ ] = another dose, or the depositor's remark.

SMILES | gsp antag | TSHR antagonist | TCR act | Pin1 inh | gsp ag
COc1cccc(C(C)NC(=O)c2ccncc2)c1 (centres undefined) | - | - | . | - | -[15.4 µM]
CO/N=C/c1ccc(N2CCN(C(=O)c3cccc(C(F)(F)F)c3)CC2)c([N+](=O)[O-])c1 | ? | - | - | - | -
Cc1ccc(/C=C2/SC(=S)N(c3ccc(S(=O)(=O)Nc4nccs4)cc3)C2=O)cc1 | 31.6µM | - | - | - | -[15.4 µM]
COc1ccc(/C=C2/SC(=S)N(c3ccc(S(=O)(=O)Nc4nccs4)cc3)C2=O)cc1 | 31.6µM | - | - | - | -[15.4 µM]
CCC(=O)OCCNc1cc(Sc2nc3ccccc3s2)c2nonc2c1[N+](=O)[O-] | - | ? | . | ? | -
Cc1cccc2cc(/C=N/NC(=O)c3ccccc3O)c(Cl)nc12 | - | -72 | - | - | -
Cc1cccc(-c2nnc(SCC(=O)NCc3ccc4c(c3)OCO4)n2C)c1 | - | - | - | - | -
C[C@@H]1CN([C@H](C)CO)C(=O)CCCn2nncc2CO[C@H]1CN(C)C(=O)c1ccc(N2CCN(C)CC2)cc1 | . | . | . | . | -
O=C(NC(Nc1nc2ccc([N+](=O)[O-])cc2s1)(C(F)(F)F)C(F)(F)F)c1ccccc1Cl | 25.1µM | -83.2 | - | - | -
Cc1ccc2c(=O)n3c(nc2c1)C(C)NC(=O)c1cccnc1-3 (centres undefined) | . | . | . | . | 32µM
Cc1nn(-c2ccccc2)c(C)c1NC(=O)COc1ccc(Br)cc1Cl | 35µM | ? | - | - | -[15.4 µM]
COc1cccc(CN2CC(C(=O)NCc3cccc(Cl)c3)CCC2=O)c1 (centres undefined) | - | - | - | - | ?
COc1ccc(CNC(=O)CCS(=O)(=O)c2cc3c(cc2Cl)NC(=O)CO3)cc1 | - | -120 | - | - | -
COc1ccc(CC(=O)Nc2nc(-c3ccc(F)c(F)c3)cs2)cc1 | ? | - | - | - | -[15.4 µM]
COc1cc2c(cc1NC(=O)C(C)Sc1ccc(NC(C)=O)cc1)oc1ccccc12 (centres undefined) | 20µM | - | - | - | ?
O=C(Nc1nc(-c2ccccc2)cs1)c1ccccc1NS(=O)(=O)c1ccc(F)cc1 | ? | -85.1 | - | ? | ?
Cc1cccc(COc2coc(CN3CCN(C(=O)c4ccco4)CC3)cc2=O)c1 | - | - | - | - | -[15.4 µM]
CCn1c(=O)c([N+](=O)[O-])c(NCCc2ccccc2)c2ccccc21 | 40µM | - | - | - | -
Cc1cc(C)c(O)c(-c2cc(C(=O)Nc3ccc(S(=O)(=O)N4CCOCC4)cc3)[nH]n2)c1 | 28µM | - | - | ? | -
NC(=O)c1ccsc1NC(=O)CN1CCN(S(=O)(=O)c2ccccc2C(F)(F)F)CC1 | 50µM | . | - | ? | -
COc1ccc(N=C2SCC(=O)N2CCc2ccc(OC)c(OC)c2)cc1 | - | - | - | - | -
CC(=O)N1CCN(C(=O)CCc2nc3ccccc3c(=O)[nH]2)CC1 | - | - | . | - | -
C[C@@H]1NC(=O)c2cc([N+](=O)[O-])cc(I)c2OCC[C@@H](C(N)=O)NC(=O)[C@H](CCCCN)NC1=O | - | - | - | - | .
CO/N=C/c1ccc(N2CCN(C(=O)c3ccc(F)cc3)CC2)c([N+](=O)[O-])c1 | 35.5µM | - | - | - | -
CCCCn1c(N)c(N(CC(C)C)C(=O)CN(C)S(=O)(=O)c2ccc(NC(C)=O)cc2)c(=O)[nH]c1=O | - | - | - | - | -
SMILES | gsp antag | TSHR antagonist | TCR act | Pin1 inh | gsp ag
CC1CCN(c2nc3ccc(C(=O)NC(C)C)cc3s2)CC1 | . | . | . | - | .
CCOc1ccc(C(=O)OCn2nnc3ccccc3c2=O)cc1OC | - | - | - | ? | -
Clc1ccccc1CSc1nnc(-c2ccccn2)n1Cc1ccco1 | - | - | - | - | -
O=C(NCCSCc1ccc(Cl)cc1)C1CCN(S(=O)(=O)Cc2ccccc2)CC1 | . | . | . | - | .
Cc1nnc(Sc2cc(NCCO)c([N+](=O)[O-])c3nonc23)s1 | ? | - | - | ? | ?
Cc1c(/C=N/Nc2nc3ccccc3[nH]2)c2ccccc2n1C | 40µM | - | - | - | -[15.4 µM]
CCOc1ccc(S(=O)(=O)N2CCN(c3ccccn3)CC2)cc1 | - | - | . | - | ?
COC(=O)c1ccc(CO/N=C/c2cccc([N+](=O)[O-])c2)cc1 | - | - | - | - | -[15.4 µM]
Cc1nn(CCc2nn[nH]n2)c2nc(-c3ccc(C4CCCCC4)cc3)cc(C(F)(F)F)c12 | 11µM | - | - | . | -[15.4 µM]
CC(=O)c1ccc(-n2c(CCC(=O)O)ccc2-c2ccc(C)cc2)cc1 | ? | - | - | - | -
O=C(Nc1ccccc1)Nc1cc(Cl)cc(Cl)c1 | ? | ? | - | - | -
Cc1cc(C(=O)OCC(=O)c2ccc(Br)s2)no1 | - | - | . | - | 35.5µM
COc1ccc(N=Nc2nc(-c3ccccc3)c(-c3ccccc3)[nH]2)cc1 | ? | - | - | ? | -[15.4 µM]
Cc1ccc(C(=O)Nc2ncc([N+](=O)[O-])s2)cc1 | 25µM | ? | - | - | -
CCCCNC(=O)/C(C#N)=C/c1ccc(F)cc1F | 11µM | - | - | - | -[15.4 µM]
CCOc1ccc(NC(=O)c2cccc(-n3cccc3)c2)cc1S(=O)(=O)N1CCOCC1 | . | - | . | . | .
Cc1nn(CCC(=O)Nc2cccc(C#N)c2)c(C)c1S(=O)(=O)N1CCC(C)CC1 | . | . | . | - | .
COc1cccc2sc(=NC(=O)CS(=O)(=O)c3ccc(F)cc3)n(C)c12 | - | - | - | - | -
Cc1ccc(C(=O)Nc2nc(-c3ccc(F)cc3)cs2)o1 | - | -120.8 | - | - | -
O=C(O)CCC(=O)N1N=C(c2ccccc2)CC1c1ccc(Br)cc1 (centres undefined) | 39.8µM | - | - | - | -[15.4 µM]
CC(=O)c1c(C)[nH]c(C(=O)OCC(=O)Nc2cccc(S(=O)(=O)N3CCCC3)c2)c1C | 32µM | - | - | - | -
CC(=O)Nc1ccc(NC(=O)c2ccccc2CCc2ccccc2)cc1 | - | - | . | - | -[15.4 µM]
CCN(CC)S(=O)(=O)c1cccc(NC(=O)COc2ncnc3sccc23)c1 | - | - | - | - | 25µM
O=c1oc2cc(O)c(Cl)cc2c2ccccc12 | - | - | - | - | 2.2µM

Source: PubChem (National Center for Advancing Translational Sciences (NCATS))
